Test results from PubChem BioAssay (NCATS).
Inconclusive results are not listed. The source made the active and inactive calls. Calls come from the whole dose curve; as a rule, active = well fitted curve in the direction sought with a large enough effect; inconclusive = small, poorly fitted or top-dose-only effect, or another doubt; inactive = no such curve, though single readings can be large; an effect the other way counts as inactive or inconclusive.

Assays:
CRL-7250 = normal cell line; assay: Cytotoxic Profiling of Annotated Libraries Using Quantitative High-Throughput Screening (AID 1296008); conditions: Five cell lines viability, CellTiter-Glo ATP luminescence, 48-72 h; max response: stronger effect = lower value; note: nearly all actives have a fitted effect of over 60% in size; for max response: % is set by controls: 0 for no effect and ±100 for the full control effect
Method in brief: (§1)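 Compounds were pin-transferred onto cells and incubated 48 or 72 hr at 37 degree Celsius, 95% humidity. CellTiter-Glo was added, plates sat 10 min at room temperature, then ATP-coupled luminescence was imaged as the viability read-out.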

HEK293 = assay: as above; conditions: Five cell lines viability, CellTiter-Glo ATP luminescence, 48-72 h; max response: stronger effect = lower value
Method in brief: as §1

HaCat [1] = assay: as above; conditions: Five cell lines viability, CellTiter-Glo ATP luminescence, 48-72 h; max response: stronger effect = lower value
Method in brief: as §1

KB-3-1 = assay: as above; conditions: Five cell lines viability, CellTiter-Glo ATP luminescence, 48-72 h; max response: stronger effect = lower value
Method in brief: as §1

NIH3T3 [2] = assay: as above; conditions: Five cell lines viability, CellTiter-Glo ATP luminescence, 48-72 h; max response: stronger effect = lower value
Method in brief: as §1

HACAT [3] = assay: qHTS assay to identify novel small-molecules to repurpose for Merkel cell carcinoma treatment (AID 1296009); conditions: MCC and control cell lines, CellTiter-Glo viability, 72 h; at 44.8 µM (top of the series) unless noted; note: nearly all actives have a fitted effect of over 60% in size
Method in brief: (§2)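 qHTS format: cells treated with library compounds in DMSO across 8 (NPC) or 11 (MIPE) concentrations. Readout after 72 hr at 37 degree celsius was CellTiter-Glo luminescence.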

HEK293T = assay: as above; conditions: MCC and control cell lines, CellTiter-Glo viability, 72 h; series mostly up to 44.8 µM
Method in brief: as §2

NIH3T3 [4] = assay: as above; conditions: MCC and control cell lines, CellTiter-Glo viability, 72 h; at 44.8 µM (top of the series) unless noted
Method in brief: as §2

C33A = assay: Primary qHTS to identify gynecologic anti-cancer compounds using libraries of approved drugs and bioactive compounds (AID 1345084); conditions: Gynecologic cancer cell panel viability, ATPlite luminescence, 48 h; series mostly up to 57.5 µM; note: % is set by controls: 0 for no effect and ±100 for the full control effect; nearly all actives have a fitted effect of over 55% in size
Method in brief: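 Measured: luminescence after ATPlite addition (15 min, RT). Exposure: 48 h, 37 C, 5% CO2.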

C=C1C(OC(C)=O)C(=O)C2C(C)(C)C(OC(C)=O)CCC2(C)C1CC(OC(C)=O)/C(C)=C/COC(C)=O (stereo not given)
inactive: max response (CRL-7250) 0.124% | outcome (HEK293) | outcome (HaCat [1]) | max response (KB-3-1) -4.48% | outcome (NIH3T3 [2]) | outcome (HACAT [3]) inactive [at 17.4 µM] | Potency (HEK293T) | outcome (NIH3T3 [4]) inactive [at 17.4 µM] | Potency (C33A)

Clc1ccc2c(c1)C1=NCCN1c1c(-c3noc(C4CC4)n3)ncn1-2
inactive: outcome (CRL-7250) | outcome (HEK293) | outcome (HaCat [1]) | outcome (KB-3-1) | outcome (NIH3T3 [2]) | outcome (HACAT [3]) | Potency (HEK293T) | outcome (NIH3T3 [4]) | Potency (C33A)

CC1(O)CCC2C(C(=O)O)=COC(OC3OC(CO)C(O)C(O)C3OC(=O)/C=C/c3ccc(O)cc3)C21 (stereo not given)
inactive: outcome (CRL-7250) | outcome (HEK293) | outcome (HaCat [1]) | max response (KB-3-1) 8.2% | outcome (NIH3T3 [2]) | outcome (HACAT [3]) inactive [at 17.4 µM] | Potency (HEK293T) | outcome (NIH3T3 [4]) inactive [at 17.4 µM] | Potency (C33A)

C[C@@H]1O[C@@H](O[C@H]2[C@H](OC(C#N)c3ccc(O)cc3)O[C@H](CO)[C@@H](O)[C@@H]2O)[C@H](O)[C@H](O)[C@H]1O (stereo not given in full)
inactive: max response (CRL-7250) -7.05% | outcome (HEK293) | outcome (HaCat [1]) | outcome (KB-3-1) | outcome (NIH3T3 [2]) | outcome (HACAT [3]) inactive [at 17.4 µM] | Potency (HEK293T) | outcome (NIH3T3 [4]) inactive [at 17.4 µM] | Potency (C33A)

O=C(O[C@H]1[C@@H]2C[C@@H]3OC[C@@](O)([C@H]2[C@H](O[C@@H]2O[C@H](CO)[C@@H](O)[C@H](O)[C@H]2O)O3)[C@@H]1O)c1ccccc1
inactive: outcome (CRL-7250) | outcome (HEK293) | outcome (HaCat [1]) | outcome (KB-3-1) | outcome (NIH3T3 [2]) | outcome (HACAT [3]) inactive [at 17.4 µM] | Potency (HEK293T) | outcome (NIH3T3 [4]) inactive [at 17.4 µM] | Potency (C33A)

CC[C@@H](c1ccc(F)c(F)c1)n1c(C(=O)OC)c(-c2ccno2)[nH]c1=S
inactive: max response (CRL-7250) -7.34% | outcome (HEK293) | outcome (HaCat [1]) | max response (KB-3-1) 5.04% | outcome (NIH3T3 [2]) | outcome (HACAT [3]) | Potency (HEK293T) | outcome (NIH3T3 [4]) | Potency (C33A)

C/C=C1\[C@H](O[C@@H]2O[C@H](CO)[C@@H](O)[C@H](O)[C@H]2O)OC=C(C(=O)OC)[C@H]1CC(=O)OC
inactive: outcome (CRL-7250) | outcome (HEK293) | outcome (HaCat [1]) | max response (KB-3-1) 5.8% | outcome (NIH3T3 [2]) | outcome (HACAT [3]) inactive [at 17.4 µM] | Potency (HEK293T) | outcome (NIH3T3 [4]) inactive [at 17.4 µM] | Potency (C33A)

C=C1[C@@H]2CC[C@@]3(C)[C@H](c4ccoc4)OC(=O)C[C@]13O[C@H]1CC(=O)C(C)(C)[C@H](CC(=O)OC)[C@]12C
inactive: max response (CRL-7250) -0.448% | outcome (HEK293) | outcome (HaCat [1]) | max response (KB-3-1) -1.94% | outcome (NIH3T3 [2]) | outcome (HACAT [3]) inactive [at 17.4 µM] | Potency (HEK293T) | outcome (NIH3T3 [4]) inactive [at 17.4 µM] | Potency (C33A)

COC(=O)C1=COC(OC2OC(CO)C(O)C(O)C2O)C2C1CC(OC(=O)C(O)CC(=O)O)C2C (stereo not given)
inactive: max response (CRL-7250) -2.72% | outcome (HEK293) | outcome (HaCat [1]) | outcome (KB-3-1) | outcome (NIH3T3 [2]) | outcome (HACAT [3]) inactive [at 17.4 µM] | Potency (HEK293T) | outcome (NIH3T3 [4]) inactive [at 17.4 µM] | Potency (C33A)

COc1ccc(C(O[C@@H]2O[C@H](CO)[C@@H](O)[C@H](O)[C@H]2O)C(CO)Oc2ccc(/C=C/CO)cc2OC)cc1O (stereo not given in full)
inactive: outcome (CRL-7250) | outcome (HEK293) | outcome (HaCat [1]) | outcome (KB-3-1) | outcome (NIH3T3 [2]) | outcome (HACAT [3]) inactive [at 17.4 µM] | Potency (HEK293T) | outcome (NIH3T3 [4]) inactive [at 17.4 µM] | Potency (C33A)

c1ccc(C(OC2CCN(CCCc3nn[nH]n3)CC2)c2ccccc2)cc1
inactive: outcome (CRL-7250) | outcome (HEK293) | outcome (HaCat [1]) | max response (KB-3-1) -3.18% | outcome (NIH3T3 [2]) | outcome (HACAT [3]) | Potency (HEK293T) | outcome (NIH3T3 [4]) | Potency (C33A)

COC1C=C([C@@H]2CC=C3[C@@]4(C)C(CC[C@]32C)[C@@]2(C)C=CC(=O)C(C)(C)C2C[C@H]4OC(C)=O)C(=O)O1 (stereo not given in full)
inactive: outcome (CRL-7250) | outcome (HEK293) | outcome (HaCat [1]) | max response (KB-3-1) -0.943% | outcome (NIH3T3 [2]) | outcome (HACAT [3]) inactive [at 17.4 µM] | Potency (HEK293T) | outcome (NIH3T3 [4]) inactive [at 17.4 µM] | Potency (C33A)

C=C[C@@]1(C)CC(=O)C2[C@](C)(O1)[C@@H](OC(C)=O)[C@@H](O)[C@H]1C(C)(C)CCC[C@]21C (stereo not given in full)
inactive: max response (CRL-7250) -2.88% | outcome (HEK293) | outcome (HaCat [1]) | max response (KB-3-1) 7.42% | outcome (NIH3T3 [2]) | outcome (HACAT [3]) inactive [at 9.27 µM] | outcome (HEK293T) inactive [at 9.27 µM] | outcome (NIH3T3 [4]) inactive [at 9.27 µM] | activity change, negative = cytotoxicity (C33A) 11.6% [at 11.6 µM]

CC1(CO)CC2C(O)C(=O)C3(CO)CC3(C)C2C1 (stereo not given)
inactive: max response (CRL-7250) -4.66% | outcome (HEK293) | outcome (HaCat [1]) | max response (KB-3-1) 2.2% | outcome (NIH3T3 [2]) | outcome (HACAT [3]) | Potency (HEK293T) | outcome (NIH3T3 [4]) | Potency (C33A)

CC1OC(O[C@H]2[C@@H](O)C[C@@]3(C)C([C@H](O)C[C@]4(C)C3CC=C3C5CC(C)(C)CC[C@]5(C(=O)OC5OC(CO)C(O)C(O)C5OC5OCC(OC6OCC(OC7OCC(O)C(O)C7O)C(O)C6O)C(OC6OCC(O)(CO)C6O)C5O)CC[C@]34C)[C@]2(C)CO)C(O)C(O)C1O (stereo not given in full)
inactive: outcome (CRL-7250) | outcome (HEK293) | outcome (HaCat [1]) | max response (KB-3-1) 0.161% | outcome (NIH3T3 [2]) | outcome (HACAT [3]) inactive [at 9.27 µM] | outcome (HEK293T) inactive [at 9.27 µM] | outcome (NIH3T3 [4]) inactive [at 9.27 µM] | activity change, negative = cytotoxicity (C33A) 4.56% [at 6.55 µM]
